The nature of the assay: GFP fluorescence inhibitors and quenchers, late-stage follow-up, artefact control for Rin1-Abl interaction inhibitor project, biochemical, dose response (AID 602397). The note with it: GFP fluorescence quenching counterscreen. (In general: The purpose of a counterscreen is to sort out artefacts and off-target activity.)

The other results are listed elsewhere or left out. Values without a mark were called inactive. How the calls were made is not given here. Bounds are passed on as bounds.

The record followed here is PubChem BioAssay AID602397 (The Scripps Research Institute Molecular Screening Center, 2012).

On to `CN(Cc1c(F)cccc1Cl)C(=O)CNC(=O)c1ccc2c(c1)OCO2`, for which the IC50 is above 67.5 µM.

One may read the IC50 as the midpoint of a concentration-inhibition curve.
